Out of some 4,500 compounds screened, about 200 (4.4%) were called active. Many of the other results were omitted from the sample, so actives are more common in it than they were. Values without a mark were called inactive.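 How the source made its calls: active means cell survival measured by absorbance rises more than 2.5-fold over infected cells without compound; inactive means the rest.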
Test: survival after telomere uncapping, modulators, primary screen, cell-based (AID 1259312);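 further: virus expresses mutant telomerase RNA that uncaps telomeres and kills cells; compound added 2 days after infection so exposure lasts 3 days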
Details: HCT116 + Ad-hTR-mut, MTT, 5 d; at 10 µM, active compounds read high

Row | SMILES | fold change
1 | Oc1ccc2c(c1)c1c3n2CCNC3CCC1 (configuration not stated) | -1.09
2 | Cn1nc(C(F)(F)F)cc1C(=O)O | -1.06
3 | Cc1cccc(N2CCC(N=CN3CCOCC3)=N2)c1 | 2.57 (active)
4 | CC(C)(C)Sc1c(Br)cccc1Br | -2.29
5 | CCCOc1ccc(N/C(N)=N/c2nc(C)cc(C)n2)cc1 | -3.48
6 | Brc1csc(-c2cc(Br)cs2)c1 | -1.44
7 | O=S(=O)(Nc1cccc2ccccc12)N1CCCCC1 | -1.29
8 | CCCCNC(=O)C(=O)NCCCn1ccnc1 | -3.64
9 | O=c1[nH]nc(CSCc2ccc(Cl)cc2)[nH]1 | inactive
10 | O/N=C(\c1ccccc1)C(O)c1ccccc1 (configuration not stated) | -1.85
11 | Cc1ccc(C2C(C#N)=C(N)OC3=C2C(=O)CCC3)o1 (configuration not stated) | -2.21
12 | O=c1[nH]c(O)c(C=Nc2ccccc2Br)c(=O)[nH]1 | inactive
13 | CC(C)CC(N)C(N)=O (configuration not stated) | -2.69
14 | O=[N+]([O-])c1ccc(Cl)cc1N1CCN(CCO)CC1 | 2.17
15 | COc1ccc2c(c1)-c1c(ssc1=S)C(C)(C)N2C(=O)CSc1ncn[nH]1 | -3.53
16 | c1ccc(N=C(Nc2ccccc2)N2CCOCC2)cc1 | 1.32
17 | COC(=O)C1=C(CSCc2ccco2)NC(=O)NC1c1ccc(C)cc1C (configuration not stated) | -1.35
18 | COc1ccc(S(=O)(=O)N2CC(C)CC(C)C2)cc1 (configuration not stated) | 3.34 (active)
19 | O=C(CCl)N1CCc2ccccc21 | 3.82 (active)
20 | CN1CCC2(CC1)C(C#N)=C(N)Oc1n[nH]c(C(=O)OC(C)(C)C)c12 | -1.08
21 | c1ccc2cc3[nH]c(CN4CCOCC4)nc3cc2c1 | 1.25
22 | CCOC(=O)c1c(NC(=O)C23CC4CC(CC(C4)C2)C3)sc2c1CCN(C(=O)OCC)C2 | -1.15
23 | c1ccc(N/N=C2/C/C(=N\Nc3ccccc3)c3ccccc32)cc1 | -1.1

Row | SMILES | fold change
24 | CCOC(=O)c1ccc(C2C(C#N)=C(N)Oc3cc(C)oc(=O)c32)o1 (configuration not stated) | -1.07
25 | FC(c1nc2ccccc2[nH]1)C(F)(F)F (configuration not stated) | 2.19
26 | O=C(CCCc1c[nH]c2ccccc12)NCCSc1ccccc1 | -1.53
27 | C=CCOC(=O)c1sc(NC(=O)c2cccs2)nc1C | -1.68
28 | S=C(Nc1ccccc1)N1CCOCC1 | 3.11 (active)
29 | CCOC(=O)c1c(N)sc(C(=O)N2CCCCC2)c1C | -1.62
30 | O=C1Oc2ccccc2C2Oc3c(c(=O)oc4ccccc34)C3(C(=O)Nc4ccccc43)C12 (configuration not stated) | -1.57
31 | Clc1cccc(N=Cc2cc3ccccc3nc2Cl)c1Cl | 3.42 (active)
32 | Nc1ccc(N2CCOCC2)c(Br)c1 | -1.07
33 | CC(Sc1nnc(Cc2ccccc2)n1C1CCCCC1)c1nc(N)nc(N2CCCc3ccccc32)n1 (configuration not stated) | -1.7
34 | O=S(=O)(Nc1nc2ccccc2nc1N1CCOCC1)c1ccccc1 | -1.42
35 | NCCCNc1ccc(Cl)cc1[N+](=O)[O-] | -1.5
36 | Cc1c(C(=O)OC(C)C)sc(NC(=O)C(F)(F)C(F)(F)C(F)(F)C(F)(F)F)c1C(=O)OC(C)C | -1.73
37 | O=S(=O)(c1ccc(Cl)cc1)N1CCc2ccccc21 | 4.39 (active)
38 | COc1cc(N=Cc2cc3ccccc3nc2Cl)c(OC)cc1Cl | 3.58 (active)
39 | Nc1cc2ccccc2cc1N | -1.17
40 | CCc1nnc(NC(=O)CN(C)CCC#N)s1 | -1.46
41 | O=C(CCn1cnnn1)Nc1nc2cc(OC(F)(F)F)ccc2s1 | 1.2
42 | Cc1cc(NS(=O)(=O)c2ccc(N)cc2)no1 | -1.35
43 | N=C(N)SCc1ccc(Cl)cc1Cl | -1.36
44 | CN(C)c1ccc(C=Nc2ccc3[nH]c(=O)[nH]c3c2)cc1[N+](=O)[O-] | -1.64
45 | O=S(=O)(Nc1ccncc1)c1ccc(Cl)cc1 | -1.23
46 | O=S(=O)(NCc1cccnc1)c1cc(Cl)ccc1Cl | 3.37 (active)

Row | SMILES | fold change
47 | CC(C)(C)c1[nH]nc2c1C(c1ccc(F)cc1)C(C#N)=C(N)O2 (configuration not stated) | 1.28
48 | CSc1nc(-c2ccc([N+](=O)[O-])cc2)nn1C | -3.83
49 | S=c1[nH]nc(Cc2n[nH]c(=S)n2Cc2ccccc2)n1Cc1ccccc1 | 4.65 (active)
50 | O=[N+]([O-])c1ccc(O)c(C=Nc2ccc(I)cc2)c1 | inactive
51 | Brc1ccc(C(Br)C(Br)c2ccccc2Br)cc1 (configuration not stated) | -2.96
52 | Clc1ccc(Cl)c(N=Cc2cc3ccccc3nc2Cl)c1 | 1.49
53 | N#CC1=C(N)C(C#N)(C#N)[C@@H](c2cccc(Br)c2)[C@@H]2CN(Cc3ccccc3)CC=C12 | 1.73
54 | N#CC1=C(N)C(C#N)(C#N)C2=CCCC2C12CCCCC2 (configuration not stated) | 2.06
55 | Cc1[nH][nH]c(=O)c1C1(C(C#N)C#N)C2CC3CC(C2)CC1C3 (configuration not stated) | 2.9 (active)
56 | COC1OC(COC(c2ccccc2)(c2ccccc2)c2ccccc2)C(O)C(O)C1O (configuration not stated) | 2.72 (active)
57 | Clc1ccccc1/C=C/c1nnc(-c2ccccc2Cl)o1 | -1.03
58 | O=[N+]([O-])c1ccc(Nc2ccc3c(c2)OCCO3)nc1 | -1.85
59 | C1CCN(c2nc3nonc3nc2N2CCCC2)C1 | -1.59
60 | COC(=O)C1=C(N)C(C(=O)OC)=c2s/c(=C/c3cccnc3)c(=O)n2C1c1cccnc1 (configuration not stated) | 1.8
61 | O=C(O)C1=C/C(=C(/c2ccccc2)c2cc(C(=O)O)c(O)c3ccccc23)c2ccccc2C1=O | 1.42
62 | CC(C)CC(=O)NC1CCCCCC1 | -1.5
63 | O=C1NC(=O)/C(=C\c2ccc(-c3cccc(C(F)(F)F)c3)o2)S1 | -1.8
64 | Oc1c(Br)cc(Br)cc1C=Nc1cc(Cl)ccc1Cl | inactive
65 | O=C(c1ccc(COc2ccc(Cl)cc2Cl)o1)n1cc(Br)cn1 | -1.16
66 | O=C1CC(=O)N(c2ccc(Br)cc2)N1 | -1.32
67 | CC1CCCN(S(=O)(=O)c2ccc(Cl)cc2)C1 (configuration not stated) | 5.69 (active)
68 | O=[N+]([O-])c1cc(CN2CCCC2)c2cccnc2c1O | 3.06 (active)
69 | O=C(Nc1sc2c(c1C(=O)O)CCCCC2)c1cccs1 | -1.49

Row | SMILES | fold change
70 | CCN(C(=O)c1cccs1)C1CCCCC1 | -1.05
71 | COc1ccc(-c2nc(-c3cccnc3)no2)cc1 | -1.74
72 | N#Cc1c(C(F)(F)F)cc(-c2cccs2)[nH]c1=S | 4.58 (active)
73 | N#CC1=C(N)OC2=C(C(=O)CCC2)C12C(=O)Nc1cc(Br)ccc12 (configuration not stated) | 1.66
74 | Cc1ccc(-c2n[nH]c(=S)n2C)cc1Cl | -1.92
75 | Cn1c(SCc2nc3ccc([N+](=O)[O-])cc3[nH]2)nc2ccccc21 | -1.29
76 | Cc1[nH][nH]c(=O)c1C(c1ccncc1)C(C#N)C#N (configuration not stated) | 3.56 (active)
77 | CS(=O)(=O)N1CCc2ccccc21 | 1.49
78 | O=C1CCCN1c1ccc(S(=O)(=O)Cl)cc1 | 1.34
79 | O=[N+]([O-])c1ccccc1Nc1ccccc1 | 1.12
80 | O=[N+]([O-])c1cccc(N2Cc3ccccc3C2)c1 | -1.27
81 | CSC(=Nc1ccc(C)c(C)c1)NC#N | 3.26 (active)
82 | O=c1nc(N2CCOCC2)nc(Nc2ccccc2)[nH]1 | active
83 | CCC(C)C(NC(C)=O)C(=O)O (configuration not stated) | 1.28
84 | CC(C)N1CC=C2C(C#N)=C(N)C(C#N)(C#N)C(c3ccc(F)cc3)[C@H]2C1 (some centres not stated) | 3.68 (active)
85 | Cc1nn(-c2ccccc2)c(Cl)c1N=Nc1c(C)nn(-c2ccccc2)c1Cl | -1.52
86 | c1ccc(-c2csc(N3CCN(C(c4ccccc4)c4ccccc4)CC3)n2)cc1 | 1.15
87 | O=C1c2ccccc2NC2(C(=O)Nc3ccccc32)N1CCOc1ccccc1 (configuration not stated) | 1.15
88 | c1ccc(OCC2CCNCC2)nc1 | 2.98 (active)
89 | O=S(=O)(NCc1ccc2c(c1)OCO2)c1ccc2oc3ccccc3c2c1 | 1.03
90 | COc1ccc(C2C3CCC=C3C(C#N)=C(N)C2(C#N)C#N)cc1 (configuration not stated) | -1.15
91 | O=S(=O)(Nc1ccc(F)c(Cl)c1)c1ccc(Cl)cc1 | 2.99 (active)
92 | O=c1[nH]c(/C=C/c2ccc(Br)cc2)nc(O)c1[N+](=O)[O-] | 2.47

Row | SMILES | fold change
93 | CCOC(=O)/C(=C\C1=CC=C([N+](=O)[O-])C1)NC(=O)c1cccc(C)c1 | 2
94 | Cc1ccc(-c2nc(Cn3c(-c4cscn4)nc4ccccc43)cs2)cc1 | -1.62
95 | CN(C)c1ccc(/C=N/c2nccs2)cc1 | -1.55
96 | O=C(C(=O)N1CCc2ccccc21)N1CCc2ccccc21 | -1.35
97 | CCCCCCCCCCCC(=O)Nc1nccs1 | -1.36
98 | O=c1n(Cc2ccon2)c2ccccc2n1Cc1ccon1 | -2.68
99 | O=[N+]([O-])c1ccc(S(=O)(=O)Nc2nc3ccccc3s2)cc1 | 1.84
100 | O=S(=O)(Nc1ccc(Cl)cn1)c1ccc(Br)cc1 | -1.1
101 | O=[N+]([O-])c1ccc(Cl)c(S(=O)(=O)N2CCOCC2)c1 | 3.45 (active)
102 | O=C(ON1C(=O)CCC1=O)ON1C(=O)CCC1=O | -1.28
103 | C=CCN1C(=O)/C(=C2\SC(=S)N(CCC)C2=O)c2ccccc21 | -1.1
104 | c1ccc2c(Cc3ccncc3)c3ccccc3nc2c1 | -1.25
105 | CC(C)N1C=C(Cc2cccnc2)C2=C(C1)C(c1cccnc1)C(C#N)=C(N)O2 (configuration not stated) | 2.25
106 | O=C(Nc1ccccc1)Nc1snnc1C(=O)O | 4.77 (active)
107 | O=C1NC(=S)S/C1=C/c1ccc(O)cc1 | 3.65 (active)
108 | O=C1CSc2ccc(NC(=O)C3CCCC3)cc2N1 | 1.29
109 | Cn1c2c(c(=O)[nH]c1=O)C(c1ccccc1)C1=C(N2)c2ccccc2C1=O (configuration not stated) | -6.31
110 | O=S(=O)(NCc1ccco1)c1ccc(Br)cc1 | 2.26
111 | Clc1ccc(-c2nnc(SCc3nc(-c4ccccc4)no3)o2)cc1 | -1.07
112 | Clc1ccc(CSc2nnc(-c3cccc(Br)c3)o2)c(Cl)c1 | 2.77 (active)

Reference: PubChem BioAssay AID1259312 (Keith Lab, Institute of Cancer Science, University of …, 2017)
